Among the test systems are SN12C renal; ACHN renal; CAKI-1 renal; A498 renal; OVCAR-5 ovarian; OVCAR-4 ovarian; SK-OV-3 ovarian; IGROV1 ovarian; OVCAR-3 ovarian; HS 578T breast; NCI/ADR-RES ovarian; UO-31 renal.
What all share (assay): NCI-60 one-dose screen, 48 h (100 = growth as untreated, 0 = no growth, -100 = all killed)
In a further assay the test system is SK-MEL-2 melanoma. The conditions noted are these: 10 µM unless noted.
A further assay concerns TK-10 renal. Conditions: 10 µM unless noted.
The test system of another assay is CCRF-CEM leukemia. Conditions: 10 µM unless noted.
The next assay concerns MOLT-4 leukemia. Conditions: 10 µM unless noted.
Another assay has as its system SR leukemia. The conditions noted are these: 10 µM unless noted.
The next assay deals with RPMI-8226 leukemia. The conditions noted are these: 10 µM unless noted.
A further assay has as its system OVCAR-8 ovarian. The conditions noted are these: 10 µM unless noted.
A further assay relates to EKVX NSCLC. The conditions noted are these: 10 µM unless noted.

SMILES strings stand for the structures. Several values for one entry are separate records, joined by “and”; a condition that tells them apart may be missing. Equal entries are not always repeated. The panel holds about 83,000 compounds, 20% with a hit somewhere; the sample as a whole holds those more often.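 Negative percent growth values reflect cell death: -40 means 40% of the cells present at the start died, and -100 means all died.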 A number with no mark means an inactive call. Activity calls are given as the source filed them. How the source made its calls: active means growth percent below 10; inactive means the rest.

Consider `CC(=O)ON=C1C=CC(=C(C#N)c2ccccc2)C=C1`, for which the growth with SK-MEL-2 melanoma is 41.2%; with SN12C renal (10 µM unless noted), 18%; in the assay with TK-10 renal, 21.1%; with ACHN renal (10 µM unless noted), 14%; in the assay with CAKI-1 renal (10 µM unless noted) it was 19.9%; in the assay on A498 renal (10 µM unless noted) it was 102%. Also, the growth with CCRF-CEM leukemia was 23.5%; in the assay with MOLT-4 leukemia, 40.8%; in the assay on SR leukemia, 17.4%; in the assay with RPMI-8226 leukemia it was 18.7%; in the assay on OVCAR-8 ovarian, 2.27% (active); in the assay on OVCAR-5 ovarian (10 µM unless noted), 123%. In addition, the growth is 60.6% in the assay on OVCAR-4 ovarian (10 µM unless noted); 55.7% in the assay with SK-OV-3 ovarian (10 µM unless noted); 2.9% (active) in the assay on IGROV1 ovarian (10 µM unless noted); -30.6% (active) with OVCAR-3 ovarian (10 µM unless noted); 15.5% in the assay with HS 578T breast (10 µM unless noted); -10.8% (active) in the assay on NCI/ADR-RES ovarian (10 µM unless noted).

Consider `CN(C)C(=O)c1ccc(SC(=S)NCc2ccccc2)cc1`, for which the growth in the assay on EKVX NSCLC was 69.5% [100 µM]; in the assay on SN12C renal (10 µM) it was 103%; in the assay with SN12C renal (100 µM), -15.4% (active); in the assay with UO-31 renal (10 µM) it was 93.2%; with UO-31 renal (100 µM) it was -67.4% (active); in the assay with TK-10 renal, -4.78% [100 µM] (active). For the same molecule, the growth was 103% with ACHN renal (10 µM); -56.9% (active) in the assay with ACHN renal (100 µM); 102% in the assay on CAKI-1 renal (10 µM); 11.2% in the assay on CAKI-1 renal (100 µM); 114% in the assay on A498 renal (10 µM); 96.1% with A498 renal (100 µM). Moreover, the growth was 0.435% [100 µM] (active) with CCRF-CEM leukemia; -36.6% [100 µM] (active) in the assay on SR leukemia; 113% with OVCAR-5 ovarian (10 µM); 20.1% with OVCAR-5 ovarian (100 µM); 113% in the assay on OVCAR-4 ovarian (10 µM); 43.8% in the assay with OVCAR-4 ovarian (100 µM). Besides, the growth in the assay on SK-OV-3 ovarian (10 µM) was 108%; in the assay on SK-OV-3 ovarian (100 µM), 108%; in the assay on IGROV1 ovarian (10 µM), 116%; in the assay with IGROV1 ovarian (100 µM), -28.3% (active); with OVCAR-3 ovarian (10 µM) it was 121%; in the assay with OVCAR-3 ovarian (100 µM) it was 46.9%. Further, the growth is 116% in the assay on HS 578T breast (10 µM), 45.7% in the assay with HS 578T breast (100 µM), 111% with NCI/ADR-RES ovarian (10 µM) and 2.6% (active) with NCI/ADR-RES ovarian (100 µM).

As to `O=C(Nc1cccc(Br)c1)Oc1ccc(Cl)c2cccnc12`, the growth with SK-MEL-2 melanoma is 17% [100 µM]; in the assay on SN12C renal (10 µM unless noted), 44.7% [100 µM]; with UO-31 renal (10 µM unless noted), 13.9% [100 µM]; in the assay with TK-10 renal, 170% [100 µM]; in the assay with ACHN renal (10 µM unless noted) it was 10.1% [100 µM]; in the assay on CAKI-1 renal (10 µM unless noted), 47% [100 µM]. Further, the growth is 96.1% [100 µM] in the assay on A498 renal (10 µM unless noted); 10.7% [100 µM] with CCRF-CEM leukemia; 2% [100 µM] (active) in the assay on MOLT-4 leukemia; 7.23% [100 µM] (active) in the assay with SR leukemia; 33.7% [100 µM] in the assay on OVCAR-5 ovarian (10 µM unless noted); 3.81% [100 µM] (active) with OVCAR-4 ovarian (10 µM unless noted). The growth is 95.6% [100 µM] with SK-OV-3 ovarian (10 µM unless noted), 13.6% [100 µM] in the assay on IGROV1 ovarian (10 µM unless noted), -48.7% [100 µM] (active) with OVCAR-3 ovarian (10 µM unless noted) and 6.36% [100 µM] (active) in the assay with NCI/ADR-RES ovarian (10 µM unless noted).

`O[C@H]1[C@H]2c3cc4c(cc3CN3CCC(=C[C@@H]1O)[C@H]23)OCO4`: the growth is 18.8% in the assay with SN12C renal (10 µM unless noted); 54.1% with TK-10 renal; 9.15% (active) in the assay on ACHN renal (10 µM unless noted); 28.1% in the assay on CAKI-1 renal (10 µM unless noted); 51.4% in the assay with A498 renal (10 µM unless noted); 23.6% in the assay with CCRF-CEM leukemia. In addition, the growth is 8% (active) in the assay on MOLT-4 leukemia; 32.7% in the assay with SR leukemia; 23.1% in the assay on RPMI-8226 leukemia; 26.7% in the assay on OVCAR-8 ovarian; 34.5% in the assay with OVCAR-5 ovarian (10 µM unless noted); 16.5% with OVCAR-4 ovarian (10 µM unless noted). Further, the growth was 22% in the assay with SK-OV-3 ovarian (10 µM unless noted), 40.8% in the assay with IGROV1 ovarian (10 µM unless noted), 34.5% with OVCAR-3 ovarian (10 µM unless noted) and 19.1% with NCI/ADR-RES ovarian (10 µM unless noted).

Take `O=C(Nc1ccccc1)Oc1c(Cl)c(Cl)c(Cl)c(Cl)c1Cl`: the growth in the assay with EKVX NSCLC is 97.7% and 87.2%; in the assay on SN12C renal (10 µM unless noted), 99.4% and 92.7%; in the assay on UO-31 renal (10 µM unless noted) it was 73.9% and 83.2%; in the assay on TK-10 renal, 100%; in the assay with ACHN renal (10 µM unless noted), 99.1% and 93.6%; in the assay with CAKI-1 renal (10 µM unless noted), 93.1% and 89.7%. Further, the growth in the assay on A498 renal (10 µM unless noted) was 95.9% and 76.8%; with CCRF-CEM leukemia it was 93.6% and 101%; in the assay with SR leukemia it was 98.2% and 99.2%; in the assay with RPMI-8226 leukemia, 95.2%; with OVCAR-8 ovarian, 105% and 98%; with OVCAR-5 ovarian (10 µM unless noted), 95.3% and 87.5%. For the same molecule, the growth in the assay on OVCAR-4 ovarian (10 µM unless noted) was 111% and 91.9%; with SK-OV-3 ovarian (10 µM unless noted), 102% and 90.5%; in the assay on IGROV1 ovarian (10 µM unless noted), 95.2% and 96.3%; in the assay on OVCAR-3 ovarian (10 µM unless noted) it was 96.9% and 104%; in the assay with HS 578T breast (10 µM unless noted) it was 91.6%; in the assay on NCI/ADR-RES ovarian (10 µM unless noted) it was 103% and 96.6%.

As to `CCCCCCCCCCCCCCCCCCOP(=O)([O-])OC1CC[N+](C)(C)CC1`, the growth is 36.3% and 41.5% in the assay on EKVX NSCLC; 19.9% and 24.9% with SN12C renal (10 µM unless noted); -5.55% (active) and -40.1% (active) in the assay on UO-31 renal (10 µM unless noted); 28.6% and 23.9% in the assay with ACHN renal (10 µM unless noted); -9.45% (active) and -42.7% (active) in the assay on CAKI-1 renal (10 µM unless noted); -21.6% (active) and -25.3% (active) in the assay with A498 renal (10 µM unless noted). Moreover, the growth in the assay with CCRF-CEM leukemia was -2.22% (active) and -53% (active); in the assay on MOLT-4 leukemia, -44.9% (active) and -49.8% (active); in the assay on SR leukemia, 3.18% (active) and -3.35% (active); in the assay with OVCAR-8 ovarian, 49.6%; in the assay on OVCAR-5 ovarian (10 µM unless noted), -24.1% (active) and -61.2% (active); in the assay on OVCAR-4 ovarian (10 µM unless noted), 65.2%. For the same molecule, the growth in the assay on SK-OV-3 ovarian (10 µM unless noted) is 35.9% and 48.2%; in the assay with IGROV1 ovarian (10 µM unless noted), -61.7% (active); in the assay with OVCAR-3 ovarian (10 µM unless noted), 65.9% and 14%; in the assay with NCI/ADR-RES ovarian (10 µM unless noted), 73.5% and 54.9%.

The values above are taken from PubChem BioAssay (NCI).
